This is an account of results in PMC7862700, “An all-to-all approach to the identification of sequence-specific readers for epigenetic DNA modifications on cytosine”.

What all share (assay): DAPPL (digital affinity profiling via proximity ligation, sequencing); 10 mM Tris-HCl pH 7.5, 50 mM NaCl, 1 mM DTT, 4% glycerol, room temperature, 30 min; GST-TFs on glutathione beads, 16-mer random dsDNA library, 0.1% formaldehyde crosslink after washing; high values mean tight binding
What all share (settings): protein: recombinant; tags: N-terminal GST; dsDNA, one strand shown

In experiment [1] the target is T1, ELK1 (Homo sapiens, UniProt P19419 1-428).
T1 sequence: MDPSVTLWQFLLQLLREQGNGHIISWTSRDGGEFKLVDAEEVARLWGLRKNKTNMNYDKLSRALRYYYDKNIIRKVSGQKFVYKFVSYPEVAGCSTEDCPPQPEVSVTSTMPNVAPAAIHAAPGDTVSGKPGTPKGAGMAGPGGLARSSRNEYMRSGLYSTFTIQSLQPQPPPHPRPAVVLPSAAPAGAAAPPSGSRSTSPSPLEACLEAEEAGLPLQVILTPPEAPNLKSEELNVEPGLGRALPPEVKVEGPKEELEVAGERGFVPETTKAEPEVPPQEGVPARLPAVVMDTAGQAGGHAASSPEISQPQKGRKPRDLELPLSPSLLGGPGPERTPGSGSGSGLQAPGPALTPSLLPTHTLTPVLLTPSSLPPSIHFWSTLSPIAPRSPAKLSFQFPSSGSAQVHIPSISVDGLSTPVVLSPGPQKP
In outline: (§1)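 Sequencing on an Illumina NextSeq500 followed washing, crosslinking with 0.1% formaldehyde, proximity ligation (BsaI/T4 ligase, 1 h, 37 °C) and PCR amplification of pools that had been incubated for 30 min at room temperature with 200 nmole of a random double-stranded 16-mer DNA library in Tris/NaCl/DTT/glycerol buffer. Each pool held DNA-barcoded human transcription factors, expressed in yeast as GST fusions and captured on glutathione beads, plus a tag-only sample. Binding signal is a hexamer's read frequency for a factor divided by its frequency in the tag-only sample.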

The target in experiment [2] is T2, GABPA (Homo sapiens, UniProt Q06546 1-454).
T2 sequence: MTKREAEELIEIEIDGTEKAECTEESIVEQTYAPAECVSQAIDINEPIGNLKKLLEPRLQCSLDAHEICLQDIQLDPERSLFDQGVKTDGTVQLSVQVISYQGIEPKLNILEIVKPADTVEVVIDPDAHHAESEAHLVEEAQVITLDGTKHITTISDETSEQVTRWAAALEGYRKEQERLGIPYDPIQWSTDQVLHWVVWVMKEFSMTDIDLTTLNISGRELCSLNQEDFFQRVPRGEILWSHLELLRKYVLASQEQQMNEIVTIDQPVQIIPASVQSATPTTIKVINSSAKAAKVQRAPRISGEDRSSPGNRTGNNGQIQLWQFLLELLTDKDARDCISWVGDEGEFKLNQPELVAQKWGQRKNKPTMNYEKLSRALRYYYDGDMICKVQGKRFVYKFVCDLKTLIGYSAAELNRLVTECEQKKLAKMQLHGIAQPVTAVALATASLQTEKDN
A digest of the protocol:
as §1

The target of experiment [3] is T3, ERG (Homo sapiens, UniProt P11308 1-479).
T3 sequence: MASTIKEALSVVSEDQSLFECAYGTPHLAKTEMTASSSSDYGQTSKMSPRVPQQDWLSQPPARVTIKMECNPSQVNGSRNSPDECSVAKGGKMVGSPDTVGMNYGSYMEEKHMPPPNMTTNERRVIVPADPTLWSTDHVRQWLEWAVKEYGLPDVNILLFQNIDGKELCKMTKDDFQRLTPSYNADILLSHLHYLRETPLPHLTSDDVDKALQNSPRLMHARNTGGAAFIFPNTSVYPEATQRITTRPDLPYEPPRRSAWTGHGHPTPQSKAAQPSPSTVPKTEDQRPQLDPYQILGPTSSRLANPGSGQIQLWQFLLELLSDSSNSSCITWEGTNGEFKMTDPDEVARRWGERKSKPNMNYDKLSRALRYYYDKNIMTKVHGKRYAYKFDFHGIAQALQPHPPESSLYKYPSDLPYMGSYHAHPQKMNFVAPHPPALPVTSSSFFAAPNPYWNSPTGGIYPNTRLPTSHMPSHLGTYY
In outline: as §1

For experiment [4], the target named is ELF1 (Homo sapiens, UniProt P32519 1-619). A digest of the protocol: as §1
Experiment [5] deals with T4, EHF (Homo sapiens, UniProt Q9NZC4 1-300).
T4 sequence: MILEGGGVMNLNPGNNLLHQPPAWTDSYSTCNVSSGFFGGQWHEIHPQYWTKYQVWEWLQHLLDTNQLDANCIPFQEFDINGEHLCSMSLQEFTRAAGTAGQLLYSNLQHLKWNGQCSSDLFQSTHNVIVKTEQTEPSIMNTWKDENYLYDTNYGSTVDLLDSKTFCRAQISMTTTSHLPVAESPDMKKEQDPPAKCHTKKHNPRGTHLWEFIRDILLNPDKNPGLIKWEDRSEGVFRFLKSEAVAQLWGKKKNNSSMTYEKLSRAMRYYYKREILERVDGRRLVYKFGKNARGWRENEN
In outline:
as §1

Experiment [6] deals with SPIB (Homo sapiens, UniProt Q01892 1-262). In outline: as §1
Experiment [7] concerns the target T5, ELK3 (Homo sapiens, UniProt P41970 1-407).
T5 sequence: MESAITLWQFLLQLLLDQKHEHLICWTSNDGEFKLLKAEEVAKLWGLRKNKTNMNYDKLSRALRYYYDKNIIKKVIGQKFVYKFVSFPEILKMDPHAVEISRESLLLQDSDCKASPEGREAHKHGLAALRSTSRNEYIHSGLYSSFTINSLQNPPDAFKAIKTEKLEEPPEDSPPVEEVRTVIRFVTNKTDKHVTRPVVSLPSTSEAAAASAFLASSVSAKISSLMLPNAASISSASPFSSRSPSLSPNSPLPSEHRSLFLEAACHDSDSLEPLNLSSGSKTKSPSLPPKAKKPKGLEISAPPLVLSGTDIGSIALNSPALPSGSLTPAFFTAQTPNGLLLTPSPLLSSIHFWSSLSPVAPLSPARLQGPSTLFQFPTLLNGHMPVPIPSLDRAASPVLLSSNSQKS
A digest of the protocol: as §1

The target of experiment [8] is ETV5 (Homo sapiens, UniProt P41161 1-510). A digest of the protocol:
as §1

Experiment [9] has as its target T6, SPIC (Homo sapiens, UniProt Q8N5J4 1-248).
T6 sequence: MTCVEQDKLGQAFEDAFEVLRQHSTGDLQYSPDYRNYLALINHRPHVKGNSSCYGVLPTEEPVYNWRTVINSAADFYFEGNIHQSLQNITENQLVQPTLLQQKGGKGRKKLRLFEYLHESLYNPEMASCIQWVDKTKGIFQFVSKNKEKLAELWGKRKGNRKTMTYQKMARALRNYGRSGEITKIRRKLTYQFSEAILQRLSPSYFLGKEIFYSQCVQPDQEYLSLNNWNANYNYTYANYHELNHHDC
A digest of the protocol:
as §1

Experiment [10] addresses ELF4 (Homo sapiens, UniProt Q99607 1-663). In outline: as §1
Experiment [11] concerns the target T7, ELF3 (Homo sapiens, UniProt P78545 1-371).
T7 sequence: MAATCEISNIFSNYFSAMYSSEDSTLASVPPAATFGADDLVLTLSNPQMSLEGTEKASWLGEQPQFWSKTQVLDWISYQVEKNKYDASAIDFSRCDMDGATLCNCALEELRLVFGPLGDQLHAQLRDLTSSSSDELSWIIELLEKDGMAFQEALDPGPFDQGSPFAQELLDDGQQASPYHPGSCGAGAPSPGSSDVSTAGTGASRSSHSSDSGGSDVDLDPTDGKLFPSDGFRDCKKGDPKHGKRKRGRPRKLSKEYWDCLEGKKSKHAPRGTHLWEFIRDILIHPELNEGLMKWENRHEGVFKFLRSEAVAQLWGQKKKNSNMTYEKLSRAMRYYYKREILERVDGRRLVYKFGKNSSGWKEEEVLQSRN
In outline: as §1

Experiment [12] concerns the target ETV1 (Homo sapiens, UniProt P50549 1-477). In outline: as §1
Experiment [13] concerns the target T8, ERF (Homo sapiens, UniProt P50548 1-548).
T8 sequence: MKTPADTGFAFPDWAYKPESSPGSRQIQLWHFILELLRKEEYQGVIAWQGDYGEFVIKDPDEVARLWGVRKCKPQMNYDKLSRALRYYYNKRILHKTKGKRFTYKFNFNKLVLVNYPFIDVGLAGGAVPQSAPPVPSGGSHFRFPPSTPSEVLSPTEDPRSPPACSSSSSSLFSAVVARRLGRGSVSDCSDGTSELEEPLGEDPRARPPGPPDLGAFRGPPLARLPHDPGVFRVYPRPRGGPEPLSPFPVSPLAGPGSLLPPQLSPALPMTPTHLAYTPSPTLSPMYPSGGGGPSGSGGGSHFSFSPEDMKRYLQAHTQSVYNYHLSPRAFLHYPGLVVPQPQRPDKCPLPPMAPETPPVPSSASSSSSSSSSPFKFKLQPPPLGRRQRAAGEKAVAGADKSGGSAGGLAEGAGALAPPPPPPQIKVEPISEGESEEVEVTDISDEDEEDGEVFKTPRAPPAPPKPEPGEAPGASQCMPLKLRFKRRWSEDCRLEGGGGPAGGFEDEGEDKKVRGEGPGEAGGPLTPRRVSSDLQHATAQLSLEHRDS
A digest of the protocol: as §1

In experiment [14] the target is T9, ETV3L (Homo sapiens, UniProt Q6ZN32 1-361).
T9 sequence: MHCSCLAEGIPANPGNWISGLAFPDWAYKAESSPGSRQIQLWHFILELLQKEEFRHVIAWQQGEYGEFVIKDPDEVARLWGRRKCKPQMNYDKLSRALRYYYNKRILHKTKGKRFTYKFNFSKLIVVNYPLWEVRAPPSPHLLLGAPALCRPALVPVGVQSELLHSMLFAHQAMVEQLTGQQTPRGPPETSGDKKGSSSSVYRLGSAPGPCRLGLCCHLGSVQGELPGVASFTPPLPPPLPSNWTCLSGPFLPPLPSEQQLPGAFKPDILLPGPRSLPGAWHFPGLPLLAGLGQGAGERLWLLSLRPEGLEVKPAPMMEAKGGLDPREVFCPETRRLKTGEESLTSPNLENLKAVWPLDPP
In outline:
as §1

Experiment [15] deals with T10, ETS2 (Homo sapiens, UniProt P15036 1-469).
T10 sequence: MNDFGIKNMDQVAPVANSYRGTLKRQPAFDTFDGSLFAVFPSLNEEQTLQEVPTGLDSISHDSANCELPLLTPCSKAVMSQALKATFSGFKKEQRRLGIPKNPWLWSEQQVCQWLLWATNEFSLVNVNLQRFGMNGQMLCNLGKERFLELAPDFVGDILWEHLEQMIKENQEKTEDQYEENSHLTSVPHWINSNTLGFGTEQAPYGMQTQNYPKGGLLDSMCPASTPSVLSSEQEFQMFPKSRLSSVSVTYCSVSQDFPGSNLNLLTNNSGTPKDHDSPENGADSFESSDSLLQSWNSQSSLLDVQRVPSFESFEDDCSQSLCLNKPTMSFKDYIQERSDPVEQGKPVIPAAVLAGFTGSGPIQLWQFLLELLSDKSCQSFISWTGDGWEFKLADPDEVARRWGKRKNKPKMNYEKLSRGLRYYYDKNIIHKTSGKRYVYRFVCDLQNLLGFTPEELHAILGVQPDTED
A digest of the protocol:
as §1

The target of experiment [16] is T11, SPDEF (Homo sapiens, UniProt O95238 1-335).
T11 sequence: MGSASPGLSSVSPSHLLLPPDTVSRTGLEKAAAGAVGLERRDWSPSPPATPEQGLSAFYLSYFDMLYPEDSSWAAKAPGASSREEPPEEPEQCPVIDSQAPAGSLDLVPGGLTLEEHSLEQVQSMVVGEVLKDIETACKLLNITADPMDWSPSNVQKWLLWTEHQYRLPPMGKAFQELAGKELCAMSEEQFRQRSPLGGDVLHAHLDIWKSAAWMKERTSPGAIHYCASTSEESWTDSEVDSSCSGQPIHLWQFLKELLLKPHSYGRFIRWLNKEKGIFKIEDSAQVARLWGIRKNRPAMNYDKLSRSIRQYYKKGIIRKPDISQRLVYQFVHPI
A digest of the protocol: as §1

For experiment [17], the target named is T12, ETV7 (Homo sapiens, UniProt Q9Y603 1-341).
T12 sequence: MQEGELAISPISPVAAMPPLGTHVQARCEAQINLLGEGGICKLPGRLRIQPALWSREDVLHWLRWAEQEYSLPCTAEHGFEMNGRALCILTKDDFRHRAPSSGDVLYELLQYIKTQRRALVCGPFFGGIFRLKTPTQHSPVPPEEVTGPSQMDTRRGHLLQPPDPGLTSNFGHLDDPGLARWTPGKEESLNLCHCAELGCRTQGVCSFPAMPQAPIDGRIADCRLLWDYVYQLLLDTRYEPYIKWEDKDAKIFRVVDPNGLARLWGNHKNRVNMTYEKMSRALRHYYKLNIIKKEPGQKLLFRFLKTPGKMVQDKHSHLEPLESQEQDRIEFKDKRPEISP
In outline: as §1

For experiment [18], the target named is T13, ETV3 (Homo sapiens, UniProt P41162-2 1-143).
T13 sequence: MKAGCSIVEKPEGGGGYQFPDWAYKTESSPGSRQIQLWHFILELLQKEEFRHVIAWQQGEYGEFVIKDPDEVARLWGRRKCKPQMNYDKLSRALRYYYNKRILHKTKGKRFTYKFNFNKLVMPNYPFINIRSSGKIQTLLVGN
A digest of the protocol:
as §1

The target of experiment [19] is ETV6 (Homo sapiens, UniProt P41212 1-452). A digest of the protocol:
as §1

ELF4, sequence (Q99607 whole entry): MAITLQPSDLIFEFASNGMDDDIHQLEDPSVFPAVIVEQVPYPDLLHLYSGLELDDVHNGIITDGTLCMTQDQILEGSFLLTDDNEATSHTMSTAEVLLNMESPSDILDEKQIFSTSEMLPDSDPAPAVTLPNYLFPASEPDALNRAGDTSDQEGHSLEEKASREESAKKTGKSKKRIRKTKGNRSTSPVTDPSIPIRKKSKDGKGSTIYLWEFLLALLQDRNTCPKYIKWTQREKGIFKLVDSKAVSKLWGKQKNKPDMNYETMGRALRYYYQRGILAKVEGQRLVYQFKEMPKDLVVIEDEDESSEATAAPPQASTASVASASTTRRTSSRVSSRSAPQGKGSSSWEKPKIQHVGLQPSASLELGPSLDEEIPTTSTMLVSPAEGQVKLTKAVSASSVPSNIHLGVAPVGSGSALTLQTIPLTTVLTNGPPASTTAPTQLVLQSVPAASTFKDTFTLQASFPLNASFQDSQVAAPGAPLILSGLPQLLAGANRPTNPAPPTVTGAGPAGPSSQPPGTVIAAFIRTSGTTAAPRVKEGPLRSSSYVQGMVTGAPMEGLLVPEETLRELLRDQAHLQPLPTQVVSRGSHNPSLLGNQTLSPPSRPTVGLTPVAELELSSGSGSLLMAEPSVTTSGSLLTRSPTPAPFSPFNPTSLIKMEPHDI
ETV6, sequence (P41212 whole entry): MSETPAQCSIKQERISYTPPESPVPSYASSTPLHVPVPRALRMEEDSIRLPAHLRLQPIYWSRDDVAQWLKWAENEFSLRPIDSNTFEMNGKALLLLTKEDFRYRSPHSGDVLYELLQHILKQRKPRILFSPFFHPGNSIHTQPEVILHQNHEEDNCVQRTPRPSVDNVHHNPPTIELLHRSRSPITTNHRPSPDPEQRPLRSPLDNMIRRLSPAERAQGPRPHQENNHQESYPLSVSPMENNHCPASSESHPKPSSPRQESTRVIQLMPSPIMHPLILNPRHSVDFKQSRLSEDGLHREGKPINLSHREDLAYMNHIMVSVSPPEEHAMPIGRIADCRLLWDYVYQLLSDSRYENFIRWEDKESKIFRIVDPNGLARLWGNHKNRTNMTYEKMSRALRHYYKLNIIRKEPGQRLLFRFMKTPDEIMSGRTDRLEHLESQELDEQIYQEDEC
ETV5, sequence (P41161 whole entry): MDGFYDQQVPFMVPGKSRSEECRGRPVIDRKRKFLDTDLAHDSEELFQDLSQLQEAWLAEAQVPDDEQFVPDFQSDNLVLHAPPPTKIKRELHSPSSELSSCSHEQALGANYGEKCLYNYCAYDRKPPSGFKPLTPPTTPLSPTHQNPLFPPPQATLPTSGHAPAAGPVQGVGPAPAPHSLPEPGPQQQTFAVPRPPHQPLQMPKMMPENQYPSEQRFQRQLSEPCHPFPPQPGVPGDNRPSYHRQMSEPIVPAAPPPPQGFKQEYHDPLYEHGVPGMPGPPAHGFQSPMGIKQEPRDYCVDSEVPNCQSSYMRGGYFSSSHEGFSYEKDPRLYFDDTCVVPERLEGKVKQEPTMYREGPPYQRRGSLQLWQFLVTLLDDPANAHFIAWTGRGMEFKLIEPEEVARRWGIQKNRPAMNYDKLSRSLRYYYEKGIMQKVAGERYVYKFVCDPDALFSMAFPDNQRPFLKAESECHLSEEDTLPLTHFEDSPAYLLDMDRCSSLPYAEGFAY
SPIB, sequence (Q01892 whole entry): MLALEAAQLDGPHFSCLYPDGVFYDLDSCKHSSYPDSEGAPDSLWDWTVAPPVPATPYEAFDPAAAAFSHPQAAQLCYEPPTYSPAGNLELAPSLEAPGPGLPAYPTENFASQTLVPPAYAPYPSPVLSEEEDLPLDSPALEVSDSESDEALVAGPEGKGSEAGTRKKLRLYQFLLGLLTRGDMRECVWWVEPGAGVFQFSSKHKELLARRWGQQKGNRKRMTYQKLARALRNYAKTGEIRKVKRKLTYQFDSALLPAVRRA
ELF1, sequence (P32519 whole entry): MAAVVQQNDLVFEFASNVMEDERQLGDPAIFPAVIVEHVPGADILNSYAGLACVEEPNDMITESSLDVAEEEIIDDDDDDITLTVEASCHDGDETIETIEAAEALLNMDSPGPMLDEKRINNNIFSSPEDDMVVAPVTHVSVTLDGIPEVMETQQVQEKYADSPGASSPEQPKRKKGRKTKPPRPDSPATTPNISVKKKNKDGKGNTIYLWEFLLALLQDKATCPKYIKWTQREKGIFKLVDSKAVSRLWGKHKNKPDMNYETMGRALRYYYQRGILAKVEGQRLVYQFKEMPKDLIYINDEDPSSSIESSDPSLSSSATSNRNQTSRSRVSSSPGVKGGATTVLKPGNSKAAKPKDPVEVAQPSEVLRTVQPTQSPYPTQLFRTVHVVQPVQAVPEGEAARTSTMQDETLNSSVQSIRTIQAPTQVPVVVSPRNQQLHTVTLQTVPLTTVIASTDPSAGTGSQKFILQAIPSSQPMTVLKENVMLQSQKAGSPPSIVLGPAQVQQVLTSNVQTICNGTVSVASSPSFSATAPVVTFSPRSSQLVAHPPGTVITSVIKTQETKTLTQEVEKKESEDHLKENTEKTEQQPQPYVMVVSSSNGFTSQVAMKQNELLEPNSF
ETV1, sequence (P50549 whole entry): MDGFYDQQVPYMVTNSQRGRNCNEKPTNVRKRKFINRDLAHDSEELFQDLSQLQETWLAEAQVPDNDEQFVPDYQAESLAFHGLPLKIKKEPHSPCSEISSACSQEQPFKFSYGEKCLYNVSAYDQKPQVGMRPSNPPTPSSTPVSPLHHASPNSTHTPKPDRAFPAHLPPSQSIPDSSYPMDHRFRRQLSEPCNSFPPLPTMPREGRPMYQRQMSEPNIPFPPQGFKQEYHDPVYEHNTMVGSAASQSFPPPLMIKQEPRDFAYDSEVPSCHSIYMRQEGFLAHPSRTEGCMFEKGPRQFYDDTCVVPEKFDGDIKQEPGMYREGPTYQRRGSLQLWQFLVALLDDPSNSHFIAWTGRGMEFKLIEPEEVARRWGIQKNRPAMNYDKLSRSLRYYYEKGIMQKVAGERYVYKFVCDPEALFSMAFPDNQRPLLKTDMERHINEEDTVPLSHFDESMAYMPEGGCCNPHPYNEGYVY

AGTGCA: the binding signal in [1] is 1.1 fold enrichment (6-mer frequency, TF over GST control); in experiment [2], 1.1 fold enrichment (6-mer frequency, TF over GST control); in [3] it was 1.07 fold enrichment (6-mer frequency, TF over GST control); in experiment [4], 1.07 fold enrichment (6-mer frequency, TF over GST control); in [5], 1.09 fold enrichment (6-mer frequency, TF over GST control); in experiment [6], 1.08 fold enrichment (6-mer frequency, TF over GST control). Moreover, the binding signal in [7] was 1.13 fold enrichment (6-mer frequency, TF over GST control); in experiment [8], 1.14 fold enrichment (6-mer frequency, TF over GST control); in experiment [9] it was 1.21 fold enrichment (6-mer frequency, TF over GST control); in [10], 1.03 fold enrichment (6-mer frequency, TF over GST control); in [11], 1.16 fold enrichment (6-mer frequency, TF over GST control); in experiment [12], 1.11 fold enrichment (6-mer frequency, TF over GST control). Also, the binding signal in experiment [13] was 1.12 fold enrichment (6-mer frequency, TF over GST control); in experiment [14], 1.03 fold enrichment (6-mer frequency, TF over GST control); in experiment [15], 1.08 fold enrichment (6-mer frequency, TF over GST control); in experiment [16] it was 1.07 fold enrichment (6-mer frequency, TF over GST control); in [17] it was 1.18 fold enrichment (6-mer frequency, TF over GST control); in [18], 1.05 fold enrichment (6-mer frequency, TF over GST control). The binding signal in [19] was 1.16 fold enrichment (6-mer frequency, TF over GST control).
